These results are taken from PubChem BioAssay (NCI).

Structures are written as SMILES. The panel holds about 83,000 compounds, 20% with a hit somewhere; the sample as a whole holds those more often.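 Values shown are percent growth following 48 h exposure of cells in 96-well plates to a single concentration of compound; below 10 was considered active.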 Unmarked numbers belong to inactive results. Activity calls are given as the source filed them.

Among the test systems are HCT-15 colon; HT29 colon; SNB-75 CNS; SNB-19 CNS; U251 CNS; PC-3 prostate; SK-MEL-5 melanoma; UACC-62 melanoma; LOX IMVI melanoma; SK-MEL-28 melanoma; SK-MEL-2 melanoma; SN12C renal; UO-31 renal; TK-10 renal; ACHN renal; A498 renal; CCRF-CEM leukemia; MOLT-4 leukemia; EKVX NSCLC; CAKI-1 renal.
Common to all, as to assay: NCI-60 one-dose screen, 48 h (100 = growth as untreated, 0 = no growth, -100 = all killed)
Details in all cases: 10 µM unless noted

`COc1ccc(Nc2nc(N)nc3c2CCc2occc2-3)cc1`: the growth in the assay with HCT-15 colon is 92%; with HT29 colon it was 87%; with SNB-75 CNS, 95%; in the assay on SNB-19 CNS it was 99.4%; in the assay on U251 CNS it was 103%; in the assay with PC-3 prostate it was 90.4%. Besides, the growth in the assay on SK-MEL-5 melanoma was 94.6%; with UACC-62 melanoma it was 93.9%; in the assay on LOX IMVI melanoma, 93.1%; in the assay with SK-MEL-28 melanoma it was 106%; with SK-MEL-2 melanoma, 106%; in the assay with SN12C renal, 99.5%. For the same compound, the growth was 83.7% with UO-31 renal; 121% with TK-10 renal; 104% in the assay with ACHN renal; 98.2% in the assay with A498 renal; 97.3% with CCRF-CEM leukemia; 94.3% in the assay with MOLT-4 leukemia.
For `BrC(Br)(Br)c1cnc2ccccc2n1`, the growth with HCT-15 colon was 31.7%; in the assay with HT29 colon, -65.1% (active); in the assay with SNB-75 CNS, 102%; in the assay with SNB-19 CNS it was 67.9%; in the assay on U251 CNS it was 50.3%; in the assay on PC-3 prostate it was 62.3%. The growth in the assay on SK-MEL-5 melanoma was 73.9%; in the assay on UACC-62 melanoma, 61.4%; in the assay with LOX IMVI melanoma it was 30.6%; in the assay with SK-MEL-28 melanoma, 53.5%; in the assay on EKVX NSCLC, 70.4%; with SN12C renal it was 71.6%. Further, the growth in the assay on UO-31 renal was -51.1% (active); with TK-10 renal, -57.9% (active); in the assay on CAKI-1 renal it was -29.7% (active); in the assay on CCRF-CEM leukemia, 23.2%.
For the compound `C=C(C)[C@@H]1CC[C@]2(C(=O)N3CCN(C)CC3)CC[C@]3(C)[C@H](CC[C@@H]4[C@@]5(C)CCC(=O)C(C)(C)[C@@H]5CC[C@]43C)[C@@H]12`, the growth with HCT-15 colon was 61.7%; in the assay on HT29 colon, 39.2%; in the assay on SNB-75 CNS it was 85.2%; in the assay on SNB-19 CNS it was 81.5%; in the assay on PC-3 prostate, 54.7%; in the assay on SK-MEL-5 melanoma, 92.1%. For the same compound, the growth with UACC-62 melanoma is 99.5%; in the assay on LOX IMVI melanoma it was 92.5%; in the assay with SK-MEL-28 melanoma it was 92.7%; in the assay on SK-MEL-2 melanoma, 92.1%; in the assay with EKVX NSCLC, 96.3%; in the assay on SN12C renal it was 75.7%. Moreover, the growth in the assay on UO-31 renal is 66.7%; in the assay on TK-10 renal, 102%; with ACHN renal it was 77.4%; with CAKI-1 renal, 93.5%; with MOLT-4 leukemia, 51.6%.
As for `CN1CCN(c2cc(F)c(NC3=C(Cl)C(=O)c4ncccc4C3=O)c(F)c2)CC1`, the growth was -8.53% (active) in the assay with HCT-15 colon; 11.2% in the assay on HT29 colon; 38% in the assay on SNB-75 CNS; 96.3% in the assay with SNB-19 CNS; 11.8% in the assay with PC-3 prostate; -91.7% (active) with SK-MEL-5 melanoma. Also, the growth with UACC-62 melanoma is -45.6% (active); in the assay with LOX IMVI melanoma it was -70.3% (active); in the assay on SK-MEL-28 melanoma, -55.1% (active); in the assay with SK-MEL-2 melanoma, -49.6% (active); in the assay with EKVX NSCLC it was -82.7% (active); with SN12C renal it was -97.5% (active). Besides, the growth with UO-31 renal is -100% (active); in the assay on TK-10 renal, 8.46% (active); in the assay on ACHN renal, -93.1% (active); in the assay with CAKI-1 renal, -85.6% (active); in the assay with A498 renal it was 80.1%; with CCRF-CEM leukemia it was -18.2% (active). The growth with MOLT-4 leukemia was -22.7% (active).
For the compound `COc1cc(C2CC(c3cccc(Nc4ccncc4)c3)=NN2c2ccccc2)cc(OC)c1OC` (configuration not stated), the growth is 28.2% with HCT-15 colon; 1.04% (active) in the assay with HT29 colon; 44.2% in the assay on SNB-75 CNS; 68.1% in the assay with SNB-19 CNS; 30.2% with PC-3 prostate; -52.5% (active) with SK-MEL-5 melanoma. Moreover, the growth is 96.2% with UACC-62 melanoma; 33.8% with LOX IMVI melanoma; 5.22% (active) with SK-MEL-28 melanoma; 83.1% in the assay on SK-MEL-2 melanoma; 71.2% in the assay with EKVX NSCLC; 62.5% in the assay on SN12C renal. Besides, the growth was 53.3% in the assay with UO-31 renal; 82.8% in the assay on TK-10 renal; 65.6% in the assay with ACHN renal; 43.6% in the assay on CAKI-1 renal; 74.9% with A498 renal; 6.7% (active) in the assay with CCRF-CEM leukemia.
With `COc1ccccc1C(C[N+](=O)[O-])c1c(-c2ccccc2)[nH]c2cc(C)ccc12` (configuration not stated), the growth in the assay with HCT-15 colon is 44%; with HT29 colon, 35.8%; with SNB-75 CNS, 42.7%; in the assay on SNB-19 CNS, 81%; in the assay on PC-3 prostate, 69.5%; in the assay on SK-MEL-5 melanoma, 74.9%. Moreover, the growth with UACC-62 melanoma is 43.8%; in the assay with LOX IMVI melanoma, 70.1%; in the assay on SK-MEL-28 melanoma it was 78.9%; with SK-MEL-2 melanoma, 62.8%; in the assay on EKVX NSCLC it was 71.7%; in the assay on SN12C renal, 77.9%. Further, the growth with UO-31 renal is 57.2%; with TK-10 renal, 118%; with ACHN renal it was 73.4%; in the assay with CAKI-1 renal it was 38.1%; in the assay with CCRF-CEM leukemia, 54.4%; in the assay on MOLT-4 leukemia it was 53%.
Consider `FCc1nc2nc(Cl)c(Cl)nc2[nH]1`, for which the growth was 103% with HCT-15 colon; 99.4% in the assay on HT29 colon; 91.2% in the assay with SNB-75 CNS; 94.9% with SNB-19 CNS; 95.2% with PC-3 prostate; 99.4% with SK-MEL-5 melanoma. Further, the growth with UACC-62 melanoma is 94.9%; in the assay on LOX IMVI melanoma, 95.3%; in the assay on SK-MEL-28 melanoma it was 105%; with SK-MEL-2 melanoma, 107%; in the assay on EKVX NSCLC it was 103%; in the assay with SN12C renal it was 109%. In addition, the growth with UO-31 renal was 94.5%; in the assay on TK-10 renal, 92.7%; with ACHN renal, 99.5%; with CAKI-1 renal it was 91.6%; with CCRF-CEM leukemia it was 104%; in the assay with MOLT-4 leukemia it was 97.8%.
As for `c1ccc(CCSc2ncnc3nc[nH]c23)cc1`, the growth in the assay with HCT-15 colon was 98.2%; with HT29 colon, 90.6%; with SNB-75 CNS, 98.7%; in the assay with SNB-19 CNS, 84.8%; with PC-3 prostate it was 82.8%; in the assay on SK-MEL-5 melanoma, 85.1%. The growth in the assay on UACC-62 melanoma was 76.9%; in the assay on LOX IMVI melanoma, 80.5%; with SK-MEL-28 melanoma, 103%; in the assay with SK-MEL-2 melanoma, 53.6%; in the assay on EKVX NSCLC it was 73.4%; in the assay on SN12C renal, 86.5%. Further, the growth was 84.4% in the assay with UO-31 renal; 122% with TK-10 renal; 86.7% in the assay with CAKI-1 renal; 86.3% in the assay with A498 renal; 92.6% with CCRF-CEM leukemia; 92.4% in the assay with MOLT-4 leukemia.
